# Assay outcomes (PubChem BioAssay)
# ATXN viability = viability counter-screen for ATXN expression inhibitors | 400,000 compounds, 0.49% hits | Potency, µM (top dose mostly 56.7 µM), usual class: cytotoxic | S2 cells (HEK-293 line with an ATXN2-luciferase reporter) viability, CellTiter-Fluor protease fluorescence, 24 h; note: nearly all actives have a fitted effect of over 40% in size
# HepG2 viability = kills HepG2 cells in TGF-b inhibitor counter-screen; AID 588856; HepG2 CAGA-GFP viability, ATP luminescence, 18 h; Potency, µM (highest dose often 46.1 µM), hits mostly cytotoxic; 410,000 compounds, 0.76% hits
#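 HepG2 CAGA-GFP cells (1000/well, DMEM with 1% FBS) received compound, then TGF-beta at 500 pg/mL final, and were incubated 18 hours at 37 degrees C. Viability was read by CellTiter-Glo luminescence. Media-only wells were set as complete cell-killing and DMSO as no toxicity.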
# A549 viability = A549 cytotoxicity, counter-screen for Nrf2 inhibitors; Potency, µM (titrated, usually from 46 µM), hits mostly inhibitors; A549 ARE-Fluc cells, CellTiter-Fluor viability, 18-24 h; 390,000 compounds, 0.16% hits
#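 Cytotoxicity counterscreen: CellTiter-Fluor fluorescence was measured in A549 ARE_Fluc cells after 18-24 h of compound exposure in a concentration series. The subsequent BugLite luminescent read reports ARE-luciferase activity.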
# Nrf2 inh = blocks Nrf2 signaling | Potency, µM (top dose mostly 46 µM), most hits filed as inhibitors | 360,000 compounds, 2.1% hits | A549 ARE-Fluc reporter, luciferase luminescence, 18-24 h; note: nearly all actives have a fitted effect of over 60% in size
#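 Two sequential reads on A549 ARE_Fluc cells exposed to compound for 18-24 h: a CellTiter-Fluor fluorescence read for viability, then a luciferase luminescence read for Nrf2/ARE activity.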
# ATXN2 expr inh = reduces ATXN2 reporter expression in HEK-293 cells. HEK-293 ATXN2-luciferase reporter, luminescence, 24 h. Potency, µM (doses to about 57 µM), hits mostly inhibitors. 360,000 compounds, 0.72% hits. AID 1745845; note: nearly all actives have a fitted effect of over 55% in size
#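 qHTS (up to 57 uM final) was run with 24 h compound exposure of reporter cells at 37 °C. Each well was multiplexed: SteadyGlo luminescence measured ATXN2-luciferase expression after a fluorogenic Gly-Phe-AFC viability readout (25 uM final).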
# TGFb inhibitor = inhibitors of TGF-b signaling; HepG2 CAGA-GFP TGF-b/SMAD3 reporter, GFP fluorescence, 18 h; TGF-beta stimulated, 500 pg/mL final; 410,000 compounds, 1.2% hits; Potency, µM (doses to about 46.1 µM), hits mostly inhibitors; AID 588855; note: nearly all actives have a fitted effect of over 65% in size
#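 Using HEPG2 CAGA-GFP reporter cells at 1000 cells/well, we pinned test compounds, stimulated with recombinant TGF-beta (500 pg/mL final) and measured total well GFP after 18 h.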
# Hits are given with their value; - = inactive; ? = inconclusive; . = not tested or not shown. Sampled rows, rich in hits. Any-hit rate of the full collection: about 3.8%. Calls come from the whole dose curve; as a rule, active = well fitted curve in the direction sought with a large enough effect; inconclusive = small, poorly fitted or top-dose-only effect, or another doubt; inactive = no such curve, though single readings can be large; an effect the other way counts as inactive or inconclusive.
SMILES,ATXN viability,HepG2 viability,A549 viability,Nrf2 inh,ATXN2 expr inh,TGFb inhibitor
COc1ccc2c(c1)cc1c(=O)n(CC(=O)NCCc3ccccc3)nc(C)n12,-,-,-,-,-,-
CSc1ccc(S(=O)(=O)Nc2ccc3c4c(cccc24)CC3)cc1,-,-,?,18.4µM,-,?
CCCc1c(-c2ccc(Cl)cc2)ncn1CCc1ccccc1OC,35µM,.,.,.,?,.
C/C=C(/C)C(=O)OC1c2c(ccc3ccc(=O)oc23)OC(C)(C)C1OC(=O)/C(C)=C\C (stereo not drawn),?,-,?,?,?,11.2µM
CCn1c2ccccc2c2cc(NC(=O)c3ccco3)ccc21,-,-,-,21µM,-,-
COc1ccc(S[C@@H](CCN2CC[C@H](NC(=O)OCc3ccccc3)CCC2=O)c2ccccc2)cc1,?,-,-,18.4µM,-,12.6µM
O=C(Oc1ccc(Cl)cc1)c1ccc2nccnc2c1,-,-,-,-,-,-
O=c1c2cc(F)ccc2sn1-c1ccccc1Cl,22µM,-,.,.,?,?
C(=C\c1c[nH]c2ccccc12)/c1nccc2ccccc12,.,11µM,.,.,.,?
CCN(C(=S)Nc1ccc(Oc2ccccc2)cc1)c1ccccc1,-,-,-,-,-,-
COc1cc(/C=C(/C#N)c2ccccc2)ccc1Oc1ccc([N+](=O)[O-])cn1,-,-,?,15µM,-,-
COc1cccc(N2CCN(C(=O)Cn3cnc4onc(-c5ccc(F)cc5)c4c3=O)CC2)c1,-,-,-,16.4µM,-,?
Cc1cc(Nc2cccc(Cl)c2)nc2ccc(NC(=O)c3cncc(Br)c3)cc12,.,-,?,18.4µM,?,?
CCCN1CCN(CCCNC(=O)c2cc3c(s2)-c2ccccc2OC3)CC1,-,-,-,-,?,?
CN(C(=O)COC(=O)/C=C/c1ccccc1)C1CCS(=O)(=O)C1 (stereo not drawn),-,-,.,.,.,-
CCOc1ccc(N)c(SSc2cc(OCC)ccc2N)c1,1µM,10µM,-,-,.,6.3µM
CCn1c(=O)c2cc(C(=O)NCCCN(C)Cc3ccccc3)sc2c2ccccc21,32µM,-,-,-,?,?
CCC1CN(C(=O)N2CCC(C(=O)N3CCN(c4cc(C)ccc4C)CC3)CC2)c2ccccc2O1 (stereo not drawn),.,-,-,?,.,10µM
Cc1cc(Cl)ccc1-c1cc2nc(NCCCN(C)C)n(C)c(=O)c2s1,?,14µM,.,.,32µM,?
CCC(C)NC(=O)Cn1c(=O)n(CC2CCC(C(=O)NC)CC2)c(=O)c2sccc21 (stereo not drawn),-,-,-,?,-,-
Clc1ccc(SCc2csc(N3CCOCC3)n2)cc1,.,-,-,-,-,?
Cc1ccccc1C(=O)Nc1ccc2nc(Nc3cccc(C(F)(F)F)c3)cc(C)c2c1,-,-,?,18.4µM,?,14.1µM
Cc1nc(SCC(=O)Nc2ccc(S(=O)(=O)N3CCOCC3)cc2)c2c(C)c(C)sc2n1,-,-,?,11.6µM,?,?
CCc1ccccc1NC(=O)C1CC(c2ccc(F)cc2)=NO1 (stereo not drawn),-,-,-,?,-,-
Cc1ccc(/C=C2\SC(=S)N(CCC(=O)NNC(=O)c3ccccc3O)C2=O)cc1,-,-,-,?,?,-
Cc1ccc(Cn2ncc3c(N4CCOCC4)ncnc32)cc1,.,-,-,-,.,-
CC[C@H](C)[C@H]1O[C@]2(CC[C@@H]1C)C[C@@H]1C[C@@H](CC=C(C)[C@@H](O[C@H]3C[C@H](OC)[C@@H](O[C@H]4C[C@H](OC)[C@@H](O)[C@H](C)O4)[C@H](C)O3)[C@@H](C)C=CC=C3CO[C@@H]4[C@H](O)C(C)=C[C@@H](C(=O)O1)[C@]34O)O2,3.55µM,3.55µM,23.1µM,5.8µM,3.55µM,3.16µM
COc1ccccc1CNS(=O)(=O)c1ccc2c(c1)CC(C)N2C(=O)C1CC1 (stereo not drawn),?,-,-,-,.,?
Cc1ccccc1NC(=O)N1CCC(CN2CCCC2)CC1,.,-,-,?,.,-
CC(=O)N(C(C)=O)N1C(=O)/C(=C/c2ccc(Cl)cc2)SC1=S,?,-,-,?,?,16µM
